AmpC inh no detg – inhibitors of E. coli AmpC beta-lactamase without detergent. P00811. AmpC nitrocefin hydrolysis, absorbance 480 nm, 0.0001% Triton. Potency, µM (highest dose often 57.1 µM), without a hit: at the top dose activity change, negative = inhibition, actives largely listed as inhibitors. 0.52% of 330,000 active. AID 485341;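 further: potency means the concentration at half of the fitted maximal effect; plate controls were no compound for no effect and no enzyme for full effect; nearly all actives have a fitted effect of over 20% in size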
Target sequence (P00811 whole entry, looked up): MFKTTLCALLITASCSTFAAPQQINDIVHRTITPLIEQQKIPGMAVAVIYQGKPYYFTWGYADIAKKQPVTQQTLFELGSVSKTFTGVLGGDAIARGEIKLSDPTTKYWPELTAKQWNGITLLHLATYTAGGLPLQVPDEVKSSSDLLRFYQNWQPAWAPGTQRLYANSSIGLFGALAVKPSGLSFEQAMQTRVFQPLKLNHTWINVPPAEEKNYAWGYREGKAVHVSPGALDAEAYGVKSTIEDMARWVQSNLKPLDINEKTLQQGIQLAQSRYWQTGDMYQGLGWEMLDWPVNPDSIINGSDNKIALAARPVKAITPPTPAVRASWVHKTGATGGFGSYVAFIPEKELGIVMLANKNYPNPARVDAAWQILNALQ
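20 mM phosphate pH 7.0 + 0.01% (detergent screen) or 0.0001% Triton X-100; 5.3 nM AmpC reagent; cpd preinc 15 min RT; nitrocefin (800 uM stock) to start; A480 q20 s × 4 min; Activity was normalised to no-enzyme and no-compound control wells.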
Cycloheximide cs – counter-screen for Shiga toxin inhibitors: cycloheximide protein synthesis inhibition. cell reporter, cycloheximide protein synthesis inhibition counterscreen. max response, %. 12% of 300,000 active; in the data active means max response mostly above about 13%, no sharp cut-off; inactive means mostly below about 14%; further: read at 38.3 µM for the half of the compounds with a filed dose; 0% is about no effect
AmpC inh detg – AmpC beta-lactamase inhibition with detergent present; P00811; AmpC hydrolysis of nitrocefin, absorbance 480 nm, 0.01% Triton; Potency, µM (doses to about 114 µM), inactives show at the top dose activity change, negative = inhibition, most hits filed as inhibitors; 0.041% of 370,000 active;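 further: potency means the concentration at half of the fitted maximal effect; 0% = no-compound wells and -100% = no-enzyme wells; nearly all actives have a fitted effect of over 25% in size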
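20 mM phosphate pH 7.0 + 0.01% (detergent screen) or 0.0001% Triton X-100; 5.3 nM AmpC reagent; cpd preinc 15 min RT; nitrocefin (800 uM stock) to start; A480 q20 s × 4 min; Activity was normalised to no-enzyme and no-compound control wells.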
Shiga inhibitor – inhibitors of Shiga toxin in Vero cells; Vero cells, Shiga toxin protein synthesis inhibition reporter; inhibition, % at 38.7 µM; 9.2% of 290,000 active; AID 2315; in the data active means inhibition mostly above about 28%, no sharp cut-off; inactive means mostly below about 43%; further: 0% is about no effect
NS1 function inh – blocks influenza NS1 protein function. AID 2326. 0.4% of 270,000 active. Potency, µM (titrated, usually from 46.1 µM), for the others: at the top dose activity, positive = more growth; calls by dose curve; further: potency means the concentration at half of the fitted maximal effect; actives are rising curves; nearly all actives have a fitted effect of over 50% in size
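A cell-based growth assay was used: compounds that relieve NS1-induced slow growth of budding yeast raise OD600. Assay medium was yeast nitrogen base with ammonium sulphate and -URA supplement, pH 6.0, with 2% galactose.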
Starred values were filed as active, the others as inactive; u = inconclusive; x = no result given; [ ] = remark or other dose. Many of the other results were omitted from the sample, so hits are more common in it than they were. Unless noted, the call rests on the fitted dose curve; in most records, active means well fitted curve in the direction sought with a large enough effect; inconclusive means small, poorly fitted or top-dose-only effect, or another doubt; inactive means no such curve, though single readings can be large; an effect the other way counts as inactive or inconclusive.

SMILES	AmpC inh no detg	Cycloheximide cs	AmpC inh detg	Shiga inhibitor	NS1 function inh
CC(C)(C)c1cc(C(=O)Nc2cccc3ccccc23)ccn1	-14%	13	-15%	-1	-26%
Cc1ccc(O)c(-c2cc(-c3ccccc3[N+](=O)[O-])[nH]n2)c1	-22%	20*	-14%	44*	-32%
CN1CCN(C(=O)C2=C[C@H](c3ccccc3)C[C@H](OCc3ccc(CO)cc3)O2)CC1	77%	7.5*	7%	1	1%
Cc1ccc2c(c1)OC(c1ccc3c(c1)OCCO3)CC2=O (stereo unspecified)	-19%	29*	0%	67*	-13%
O=C1C(C=NCCCN2CCOCC2)=C(O)c2ccccc21	-1%	27*	u	59*	4%
O=C(NC1CCCCC1)c1cc2nc(-c3ccco3)cc(C(F)(F)F)n2n1	-22%	-2	-2%	5	2%
COc1ccc(-n2nc(C(=O)O)c3csc(N)c3c2=O)cc1	x	-8	x	-4	x
CCCCCCCC/C=C\CCCCCCCCCCCC(=O)O	x	4	x	-7	x
COc1cccc(NC(=O)COc2ccccc2C(N)=O)c1	-3%	40*	-1%	60*	-2%
Cc1ccnc2nc(C(=O)OCC(=O)N(Cc3ccccc3)C(C)C)nn12	-20%	x	x	x	x
Cc1ccc(NCC(=O)c2ccc(C)cc2)cc1	-13%	39*	2%	48*	-17%
COc1cc(/C=C2\NC(=S)N(C)C2=O)ccc1OCc1cccc(F)c1	-13%	-2	-7%	-4	2%
CCc1nc(SCc2ccc(OCC(C)C)cc2)n[nH]1	-5%	32*	1%	58*	-141%
Cc1noc(C)c1COc1cccc(C(=O)OC(C)C(=O)Nc2ccc3c(c2)OCO3)c1 (stereo unspecified)	-11%	-2	4%	-7	-3%
CCN(C(=O)COC(=O)c1cc(-c2ccc3cc(OC)ccc3c2)nc2ccccc12)C1CCS(=O)(=O)C1 (stereo unspecified)	-17%	30*	-5%	43*	0%
O=C(NCc1ccccn1)c1ccc(COc2ccc(Cl)cc2)o1	17%	-2	u	1	-12%
Cc1cccn2c(=O)c3cc(C(=O)NC4CCCC4)sc3nc12	-15%	19*	1%	-23	-35%
Cc1ccc2c(c1)N(CC(=O)NCCCN1C(C)CCCC1C)C(=O)c1cccnc1O2 (stereo unspecified)	-8%	2	-9%	12	8%
CC(=O)c1cccc(NC(=O)C2=CC(c3ccc4c(c3)OCO4)=NS(=O)(=O)N2C)c1	10µM*	1	-5%	-3	9%
CC(C)(C)[C@H]1C=C(C(=O)Nc2ccccc2)O[C@@H](OCc2ccc(CO)cc2)C1	30%	12*	-6%	18	-6%
CCc1nn(CC(=O)N2CC(C)CC(C)C2)c(=O)c2cccn12 (stereo unspecified)	-9%	1	-10%	-6	0%
CN1CCN(c2ccc(NC(=O)c3cccs3)cc2)CC1	-26%	32*	-4%	41	-2%
CN(C)c1nc(-c2ccccc2)ns1	-10%	33*	3%	130*	0%
c1ccc(-c2n[nH]c3c2oc2ccccc23)cc1	x	53*	x	72*	x
COC(OC)c1ccnc(-c2ccc(OC(=O)c3ccccc3)cc2)n1	7%	27	-1%	43	x
SMILES	AmpC inh no detg	Cycloheximide cs	AmpC inh detg	Shiga inhibitor	NS1 function inh
CCOC(=O)c1c(C)[nH]c(C)c1S(=O)(=O)N(C)CC(=O)Nc1cc(Cl)ccc1C	x	x	3%	x	x
COc1ccc(NC(=O)O/N=C/c2c(C)nn(C(C)(C)C)c2C)cc1	6%	29*	-11%	45	-6%
CCCCOc1ccccc1CC1C(=O)Nc2ccc(Br)cc21 (stereo unspecified)	x	x	20%	x	x
O=C(Cc1cccs1)Nc1cccc(-c2ccc3nncn3n2)c1	-20%	7	8%	26	x
COc1cccc(C(=O)Nc2ccc(-n3nncc3-c3ccccc3)cc2)c1OC	x	x	-4%	x	x
CCn1c(-c2cc(-c3ccc(C)cc3)nc3ccccc23)n[nH]c1=S	-28%[11.4 µM]	16*	u	21	x
O=C(Nc1ccc(Cl)cc1)c1cccs1	x	60*	-5%	82*	-135%
C=CCN1C(=O)S/C(=C/c2ccsc2)C1=O	-15%	37*	4%	62*	6%
Cc1[nH]n(-c2ccccc2)c(=O)c1N=Nc1ccc(C(=O)O)cc1	-17%	10	1%	-5	2%
CCOC(=O)c1sc(N)c(C(=O)Nc2ccccc2)c1C	-29%	27*	0%	46*	-3%
CCCCNC(=S)NNC(=O)c1cc(C2CC2)nc2ccccc12	-25%	-2	-2%	-9	-5%
CCOc1ccc(OCC)c(-c2c(=O)n(OCc3ccccc3C(=O)OC)c3ccccc3[n+]2[O-])c1	77%	-1	-6%	-22	21%
CN(Cc1ccco1)S(=O)(=O)c1nnc(NC(=O)c2cccc(Cl)c2)s1	-48%	36*	-8%	64*	-6%
O=C(Nc1ccc(F)cc1F)c1csc(-c2cccs2)n1	-18%	48*	u	118*	x
Cc1cc(OCC(O)CNC(C)c2ccccc2)ccc1C(C)C (stereo unspecified)	27%	-11	u	-41	-16%
Cc1nc2cc(NC(=O)c3ccc(S(=O)(=O)N(C)c4ccccc4)cc3)ccc2o1	-8%	30*	-13%	126*	6%
Cc1[nH]nc(Nc2ccc(O)cc2)c1[N+](=O)[O-]	30%	10	1%	16	3%
C/C(=N\N=c1/scc(C)n1Cc1ccco1)c1cccc([N+](=O)[O-])c1	-30%	18*	-6%	24	3%
CCOC(=O)c1ccc(NC(=O)C2CCCN(c3ncnc4onc(C)c34)C2)cc1 (stereo unspecified)	x	x	0%	x	x
Cc1cc(-c2nc3cccnc3s2)ccc1NS(=O)(=O)c1ccc2c(c1)OCCO2	-15%	12	u	29	u
Cc1ccc(-n2c(SCC(=O)N3CCC(C)CC3)nc3c([nH]c4ccccc43)c2=O)cc1	x	x	2%	x	x
Cc1ccc(NC(=O)Nc2cccnc2)cc1Cl	-17%	37*	-11%	63*	-9%
COC(=O)c1sc(-c2ccccc2)cc1NC(=O)C1CC1	-12%	7	-5%	18	x
COc1ccc(/C=C/C(=O)OC(C)C(=O)c2ccccc2)cc1OC (stereo unspecified)	75%	x	u	x	x
Nc1ccc(C(=O)CC(=O)Nc2ccc(Cl)cc2)cc1	-34%	18*	5%	39	6%
CCCOc1cccc(-c2cc(C(=O)NNC(=S)NCC)c3ccccc3n2)c1	-46%	25*	-7%	87*	-35%
O=C(Nc1ccc2nc3n(c(=O)c2c1)CCCC3)c1cccc(F)c1	-16%	42*	-13%	39*	-9%
O=C(O)c1ccc(NC2=Nc3cccc4cccc2c34)cc1	-4%	23*	3%	69*	-6%
CC1CCN(c2oc(-c3ccc(COc4ccccc4)o3)nc2C#N)CC1	x	x	13%	x	x
Cc1nn(CC(=O)NC2CCCCC2)c(=O)c2cc3cc(F)ccc3n12	x	x	2%	x	x

Screening results as filed in PubChem BioAssay.
